Laboratory results reported in PubChem BioAssay (Tox21).
Where “and” joins values, the source holds several entries; their conditions need not be identical. Equal values may be shown once. Values without a mark were called inactive. Records with an inconclusive call do not appear. A call without a number means that no potency is given here. Calls of active or inactive are those of the source. Unless noted, the call rests on the fitted dose curve; in most records, active means well fitted curve in the direction sought with a large enough effect in the repeat runs; inconclusive means weak or mixed curves; inactive means no such curve, though single readings can be large; an effect the other way counts as inactive or inconclusive.

Assays:
[1] = molecular target: Luciferin 4-monooxygenase (Photinus pyralis) (UniProt P08659); experiment: qHTS assay to identify small molecule inhibitors of firefly luciferase (AID 1224835); further: nearly all actives have a fitted effect of over 25% in size; further: potency means the concentration at half of the fitted maximal effect
Chain of Luciferin 4-monooxygenase (Photinus pyralis) (P08659 whole entry, looked up): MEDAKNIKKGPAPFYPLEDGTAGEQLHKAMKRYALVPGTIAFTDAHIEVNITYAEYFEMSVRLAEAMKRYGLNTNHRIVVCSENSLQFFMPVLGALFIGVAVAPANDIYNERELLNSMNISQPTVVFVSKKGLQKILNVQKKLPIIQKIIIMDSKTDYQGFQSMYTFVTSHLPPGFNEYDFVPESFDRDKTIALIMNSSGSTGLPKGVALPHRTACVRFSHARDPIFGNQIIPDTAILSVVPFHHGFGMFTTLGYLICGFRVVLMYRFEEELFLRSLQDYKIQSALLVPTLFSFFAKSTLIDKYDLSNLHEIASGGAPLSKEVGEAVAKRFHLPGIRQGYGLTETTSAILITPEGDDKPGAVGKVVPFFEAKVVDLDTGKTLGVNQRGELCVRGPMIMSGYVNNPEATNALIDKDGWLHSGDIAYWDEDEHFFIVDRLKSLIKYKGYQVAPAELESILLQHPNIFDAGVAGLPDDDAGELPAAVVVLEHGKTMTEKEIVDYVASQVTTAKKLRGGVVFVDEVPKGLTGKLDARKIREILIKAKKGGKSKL
Method in brief: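 Biochemical qHTS: compounds run as interplate titrations against purified firefly enzyme, with D-luciferin and ATP each at its KM concentration. Light output recorded by CCD imaging.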

[2] = qHTS assay to identify small molecule agonists of the constitutive androstane receptor (CAR) signaling pathway - cell viability counter screen (AID 1224836); further: nearly all actives have a fitted effect of over 45% in size; further: potency means the concentration at half of the fitted maximal effect
Method in brief: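 Multiplexed viability check: HepG2-CYP2B6-hCAR cells, 15-point compound dosing, 0.75 uM PK11195 final, 23 h at 37 C, CellTiter-Fluor fluorescence.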

[3] = qHTS assay to identify small molecule antagonists of the constitutive androstane receptor (CAR) signaling pathway - cell viability counter screen (AID 1224837); further: nearly all actives have a fitted effect of over 45% in size; further: potency means the concentration at half of the fitted maximal effect
Method in brief: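 In quantitative HTS format, compounds at 15 concentrations were applied to HepG2 cells double-transfected with hCAR and CYP2B6-2.2kb under 50 nM CITCO stimulation; live-cell protease activity was read after 23 hr via CellTiter-Fluor.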

[4] = qHTS assay to identify small molecule antagonists of the estrogen related receptor signaling pathway with the pleiotropic PPARgamma coactivator (PGC) from Tox21 10K library - cell viability counter screen (AID 1224840; active means well fitted cell-killing curve with a large enough effect in the repeat runs, not every such curve was filed as active; further: nearly all actives have a fitted effect of over 40% in size; further: potency means the concentration at half of the fitted maximal effect)
Method in brief: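 Viability counter screen, PGC/ERR cells: 17.5 h compound exposure at 37 C, CellTiter-Fluor fluorescence endpoint.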

[5] = qHTS assay to identify small molecule agonists of the hypoxia (HIF-1) signaling pathway - cell viability counter screen (AID 1224844; calls by dose curve; further: nearly all actives have a fitted effect of over 50% in size; further: potency means the concentration at half of the fitted maximal effect)
Method in brief: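 Same wells as the HIF-1 reporter screen; ME-180 cells carrying HRE-bla, 17 hr treatment at 37C; CellTiter-Glo luminescence read after 30 min at room temperature.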

[6] = qHTS assay to identify small molecule agonists of H2AX (AID 1224845; active means well fitted activation curve with a large enough effect in the signal ratio in the repeat runs, not every such curve was filed as active; the % refers to the signal ratio; further: potency means the concentration at half of the fitted maximal effect)
Method in brief: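 Wild-type CHO-K1 cells, plated overnight, exposed 3hr at 37C to 15 concentrations (0.76% DMSO final). Lysed, then HTRF anti-pH2AX (S139) cryptate and anti-H2AX-d2 antibodies, 24 hr room temperature; 665/620 nm emission read.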

[7] = qHTS assay to identify small molecule agonists of the hypoxia (HIF-1) signaling pathway (AID 1224846; active means well fitted activation curve with a large enough effect in the signal ratio in the repeat runs, not every such curve was filed as active; the % refers to the signal ratio)
Method in brief: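 In ME-180 cells bearing an HRE-bla construct, 17 h treatment with DMSO-dissolved compounds at 37C was followed by CCF4-AM loading to quantify reporter induction.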

[8] = qHTS assay to identify small molecule agonists of H2AX - cell viability counter screen (AID 1224847; calls by dose curve; further: nearly all actives have a fitted effect of over 30% in size; further: potency means the concentration at half of the fitted maximal effect)
Method in brief: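 After overnight plating of 1000 CHO-K1 cells per well, a 15-concentration compound series was applied for 3 hr at 37C. Luminescence from CellTiter-Glo, read following 30 min at room temperature, reflected cell viability.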

[9] = qHTS RealTime-Glo MT Cell Viability Assay in HepG2 cells - 24 hour (AID 1224867); further: nearly all actives have a fitted effect of over 50% in size
Method in brief: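 Luminescence read-out: viable HepG2 cells reduce a prosubstrate to a NanoLuc substrate, giving a signal proportional to live cell number. Reads taken at 0, 8, 16, 24, 32 and 40 h of compound exposure at 37 C.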

[10] = qHTS RealTime-Glo MT Cell Viability Assay in HEK293 cells - 32 hour (AID 1224868); further: nearly all actives have a fitted effect of over 50% in size; further: potency means the concentration at half of the fitted maximal effect
Method in brief: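 Nonlytic real-time viability readout: viable cells convert prosubstrate to NanoLuc substrate, giving luminescence proportional to live cell number. HEK293, 600 cells/well, compound added after 5 h, continuous culture at 37 C.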

[11] = A CellTox Green Cytotoxicity Assay to monitor cytotoxicity in HEK293 cells - 0 hour (AID 1224869); further: nearly all actives have a fitted effect of over 50% in size
Method in brief: (§1)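 Homogeneous no-lysis format: HEK293 cell suspension mixed with CellTox Green reagent, seeded, incubated 5 h at 37 C/5% CO2, then dosed by pintool with compound in DMSO.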

[12] = qHTS RealTime-Glo MT Cell Viability Assay in HepG2 cells - 40 hour (AID 1224870); further: nearly all actives have a fitted effect of over 50% in size
Method in brief: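 HepG2 cells (600/well) mixed with RealTime-Glo MT reagent, settled 5 h at 37 C/5% CO2 before compound addition. Nonlytic NanoLuc luminescence from viable-cell prosubstrate reduction read repeatedly during 40 h treatment at 37 C.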

[13] = A CellTox Green Cytotoxicity Assay to monitor cytotoxicity in HEK293 cells - 40 hour (AID 1224871); further: nearly all actives have a fitted effect of over 45% in size; further: potency means the concentration at half of the fitted maximal effect
Method in brief: as §1

[14] = qHTS assay to identify small molecule antagonists of the estrogen related receptor signaling pathway with the pleiotropic PPARgamma coactivator (PGC) from Tox21 10K library (AID 1224841; call rule not given here)
Method in brief: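 In the PGC/ERR line, DMSO solutions of test chemicals are pin-delivered to 2,000 cells/well six hours after dispensing. Following eighteen hours' incubation, One-Glo reagent is added and luminescence recorded.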

[15] = qHTS assay to identify small molecule agonists of the estrogen related receptor signaling pathway with the pleiotropic PPARgamma coactivator (PGC) from Tox21 10K library (AID 1224842); further: nearly all actives have a fitted effect of over 15% in size
Method in brief: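 PGC/ERR reporter cell line, 2,000 cells per well, incubated 6 h at 37 C before 23 nL compound in DMSO was added. After 18 h at 37 C, One-Glo luminescence read following 30 min at room temperature.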

[16] = molecular target: Thyrotropin receptor (Homo sapiens) (UniProt P16473); experiment: qHTS assay to identify small molecule agonists of the thyroid stimulating hormone receptor (TSHR) signaling pathway (AID 1224843; calls by dose curve; further: nearly all actives have a fitted effect of over 45% in size; further: potency means the concentration at half of the fitted maximal effect)
Chain of Thyrotropin receptor (Homo sapiens) (P16473 whole entry, looked up): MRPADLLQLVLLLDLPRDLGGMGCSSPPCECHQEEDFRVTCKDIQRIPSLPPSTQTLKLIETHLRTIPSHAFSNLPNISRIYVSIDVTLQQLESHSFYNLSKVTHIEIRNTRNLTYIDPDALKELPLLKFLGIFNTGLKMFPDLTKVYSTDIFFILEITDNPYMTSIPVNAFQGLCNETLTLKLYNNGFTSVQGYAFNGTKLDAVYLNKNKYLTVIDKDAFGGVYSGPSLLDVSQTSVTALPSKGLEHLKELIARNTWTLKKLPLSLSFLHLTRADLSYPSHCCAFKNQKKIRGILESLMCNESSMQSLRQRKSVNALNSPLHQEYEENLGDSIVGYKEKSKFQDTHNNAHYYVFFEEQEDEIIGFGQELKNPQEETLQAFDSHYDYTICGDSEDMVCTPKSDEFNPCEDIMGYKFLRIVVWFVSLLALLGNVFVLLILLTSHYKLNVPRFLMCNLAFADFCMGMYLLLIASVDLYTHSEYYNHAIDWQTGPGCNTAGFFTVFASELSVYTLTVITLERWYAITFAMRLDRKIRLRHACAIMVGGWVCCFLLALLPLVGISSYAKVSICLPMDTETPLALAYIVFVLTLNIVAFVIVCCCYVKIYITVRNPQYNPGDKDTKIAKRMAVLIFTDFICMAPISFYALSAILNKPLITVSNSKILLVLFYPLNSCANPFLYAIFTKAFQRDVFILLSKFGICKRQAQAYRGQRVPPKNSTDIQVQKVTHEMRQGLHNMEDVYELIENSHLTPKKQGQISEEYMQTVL
Method in brief: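 Agonist-mode screen: TSHR HEK293 cells received test chemicals for half an hour at room temperature, then HTRF cAMP detection reagents for one hour prior to fluorescence measurement. Each chemical ran as a 15-concentration series, triplicated.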

[17] = qHTS assay to identify small molecule antagonists of the estrogen related receptor (ERR) signaling pathway from Tox21 library (AID 1224848); further: nearly all actives have a fitted effect of over 50% in size; further: potency means the concentration at half of the fitted maximal effect
Method in brief: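 Quantitative high-throughput format: ERR reporter cells (2,000/well) pre-incubated 6 h, treated 18 h at 37 C with compounds in DMSO alongside positive and negative controls, then read by ONE-Glo luminescence.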

[18] = qHTS assay to identify small molecule agonists of the estrogen related receptor (ERR) signaling pathway from Tox21 library (AID 1224849; calls by dose curve; further: nearly all actives have a fitted effect of over 15% in size); conditions: ERR reporter cell line, ONE-Glo luciferase, 18 h; at 92.4 µM (top of the series) unless noted
Method in brief: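 Reporter cells (ERR, NTP source) treated with Tox21 10K compounds 18 h, 37 C. Readout: ONE-Glo luminescence, 30 min RT.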

[19] = molecular target: Nuclear receptor subfamily 1 group I member 3 (Homo sapiens) (UniProt Q14994); experiment: qHTS assay to identify small molecule antagonists of the constitutive androstane receptor (CAR) signaling pathway (AID 1224838); further: nearly all actives have a fitted effect of over 40% in size; further: potency means the concentration at half of the fitted maximal effect
Chain of Nuclear receptor subfamily 1 group I member 3 (Homo sapiens) (Q14994 whole entry, looked up): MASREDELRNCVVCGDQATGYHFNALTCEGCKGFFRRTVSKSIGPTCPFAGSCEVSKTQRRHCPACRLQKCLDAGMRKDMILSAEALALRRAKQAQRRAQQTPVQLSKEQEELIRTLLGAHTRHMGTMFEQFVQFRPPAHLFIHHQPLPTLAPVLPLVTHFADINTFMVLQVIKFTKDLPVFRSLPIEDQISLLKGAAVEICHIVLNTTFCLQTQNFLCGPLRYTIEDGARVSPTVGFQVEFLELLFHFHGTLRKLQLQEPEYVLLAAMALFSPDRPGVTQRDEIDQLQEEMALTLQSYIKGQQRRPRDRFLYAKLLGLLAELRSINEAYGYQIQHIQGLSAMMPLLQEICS
Method in brief: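 CITCO-stimulated (50 nM final) HepG2 cells stably transfected with hCAR and CYP2B6-2.2kb luciferase were exposed to compounds at 15 concentrations for 24 h at 37 C/5% CO2. A luciferase reagent was added and luminescence recorded after 30 min.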

[20] = molecular target: Nuclear receptor subfamily 1 group I member 3 (Homo sapiens) (UniProt Q14994); experiment: qHTS assay to identify small molecule agonists of the constitutive androstane receptor (CAR) signaling pathway (AID 1224839); further: nearly all actives have a fitted effect of over 15% in size; further: potency means the concentration at half of the fitted maximal effect;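 on activation: HepG2 cells stably carrying human CAR and a CYP2B6 luciferase reporter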
Method in brief: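 Using human hepatoma HepG2 cells engineered with hCAR and a CYP2B6-2.2kb reporter, 15-concentration compound series were incubated 24 h alongside PK11195 at 0.75 uM final, with luminescence quantified afterwards.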

Compound	Potency [1]	Potency [2]	Potency [3]	Potency [4]	Potency [5]	Potency [6]	Potency [7]	Potency [8]	Potency [9]	Potency [10]	Potency [11]	Potency [12]	Potency [13]	Potency [14]	Potency [15]	Potency [16]	Potency [17]	activity change, positive = activation [18]	Potency [19]	Potency [20]
[O-][Cl+3]([O-])([O-])O	inactive	inactive	inactive	inactive	inactive	inactive	inactive	inactive	inactive	inactive	inactive	inactive	inactive	–	–	–	–	–	–	–
CCC(C)c1cccc(C(C)CC)c1O (stereo unspecified)	inactive	inactive	inactive	–	inactive	–	–	35.7 µM (active)	inactive	inactive	inactive	inactive	27.5 µM (active)	–	–	–	–	–	–	–
CCN(CC)Cc1nccn1-c1ccc([N+](=O)[O-])cc1C(=O)c1ccccc1Cl	inactive	–	26.6 µM (active)	inactive	inactive	inactive	inactive	inactive	inactive	inactive	inactive	inactive	inactive	inactive	inactive	inactive	inactive	-10.7% [at 42.5 µM]	–	–
CO/N=C(\C(=O)OC)c1ccccc1CO/N=C(\C)c1cccc(C(F)(F)F)c1	inactive	–	inactive	inactive	–	inactive	–	2.01 µM (active)	inactive	–	inactive	inactive	6.92 µM (active)	–	–	–	–	–	inactive	8.63 µM (active)
O=S1(=O)OCC2C(CO1)C1(Cl)C(Cl)=C(Cl)C2(Cl)C1(Cl)Cl (stereo unspecified)	39.9 µM (active)	–	–	inactive	–	inactive	inactive	inactive	–	–	–	inactive	49 µM (active)	–	–	17.2 µM (active)	–	–	–	17.2 µM (active)
Cc1ccc2cc3c(ccc4ccccc43)c3c2c1CC3	11.3 µM (active)	inactive	–	inactive	inactive	–	–	inactive	inactive	inactive	inactive	inactive	–	–	–	inactive	–	–	0.865 µM (active)	inactive
[O]=[Cr](=[O])([OH])[O][Cr](=[O])(=[O])[OH]	inactive	15.5 µM (active) and 15.3 µM (active)	11 µM (active) and 9.67 µM (active)	3.85 µM (active)	2.78 µM (active) and 12.3 µM (active)	101 µM (active)	–	90.6 µM (active)	–	4.41 µM (active) and 4.36 µM (active)	inactive	–	inactive	–	–	inactive	–	–	–	–
Oc1ccc([C@H]2CNCc3c2ccc(O)c3O)cc1O	–	inactive	inactive	inactive	inactive	–	–	inactive	–	inactive	inactive	inactive	–	inactive	inactive	–	inactive	-4.81% [at 42.5 µM]	inactive	inactive
Oc1cccc(Cl)c1Cl	–	inactive	inactive	inactive	–	–	inactive	inactive	inactive	–	inactive	inactive	inactive	–	inactive	inactive	–	-30.2%	inactive	inactive
Oc1ccc2[nH]cc(CCCCN3CC=C(c4ccccc4)CC3)c2c1	–	inactive	inactive	–	inactive	–	inactive	–	inactive	23.9 µM (active)	inactive	inactive	–	–	inactive	inactive	29.8 µM (active)	–	–	–
CC(C)=CCN1CC[C@@]2(C)c3cc(O)ccc3C[C@@H]1[C@@H]2C	–	inactive	inactive	inactive	inactive	inactive	inactive	inactive	inactive	–	–	inactive	–	–	–	inactive	–	–	–	–
CN1[C@@H]2CC[C@H]1CC(O)C2 (stereo partly specified)	–	inactive	inactive	inactive	inactive	–	–	inactive	inactive	inactive	inactive	inactive	–	–	–	–	–	–	inactive	inactive
C=CCOC(=O)c1ccccc1N	–	inactive	inactive	inactive	inactive	inactive	inactive	–	inactive	inactive	inactive	inactive	–	–	inactive	inactive	–	-28.9%	inactive	–
ClSC(Cl)(Cl)Cl	–	inactive	inactive	inactive	inactive	inactive	inactive	inactive	inactive	inactive	inactive	inactive	–	inactive	inactive	inactive	inactive	1.32%	inactive	inactive
Brc1cccc(-c2ccccc2)c1	–	inactive	inactive	inactive	inactive	–	inactive	–	inactive	inactive	inactive	inactive	39.2 µM (active)	inactive	inactive	–	inactive	-0.973%	inactive	inactive
CC(=O)[O-].CC(=O)[O-].CC(=O)[O-].[Cr+3]	–	inactive	inactive	inactive	inactive	–	inactive	inactive	inactive	inactive	inactive	inactive	inactive	–	–	–	–	–	–	–
[Cl-].[Cl-].[Sn+2]	–	inactive	inactive	inactive	inactive	inactive	inactive	inactive	inactive	–	inactive	inactive	inactive	–	–	–	–	–	–	–
O.O.O.O.O.O.O.O=S(=O)([O-])[O-].[Co+2]	–	inactive	inactive	inactive	inactive	–	–	inactive	inactive	inactive	inactive	inactive	inactive	–	–	–	–	–	–	–
COC(=O)N(OC)c1ccccc1COc1ccn(-c2ccc(Cl)cc2)n1	–	–	inactive	inactive	inactive	inactive	–	1.27 µM (active)	inactive	21.9 µM (active)	inactive	inactive	–	–	inactive	inactive	0.137 µM (active)	-52.1%	inactive	24.3 µM (active)
O=NN(CCO)CCO	–	inactive	inactive	inactive	inactive	inactive	inactive	inactive	inactive	inactive	inactive	inactive	–	inactive	inactive	inactive	inactive	1.69%	–	–
S=C=Nc1ccccc1	–	inactive	inactive	inactive	inactive	inactive	inactive	inactive	inactive	inactive	inactive	inactive	inactive	–	–	–	–	–	inactive	–
O.O.O.O.O.O.O=S(=O)([O-])[O-].[Ni+2]	–	inactive	inactive	inactive	inactive	inactive	inactive	inactive	inactive	–	inactive	–	–	–	–	–	–	–	–	–
